# HT1080NT lethal: qHTS for induction of synthetic lethality in tumor cells producing 2HG: qHTS for the HT-1080-NT fibrosarcoma cell line. HT-1080-NT fibrosarcoma viability, CellTiter-Glo ATP luminescence, 48 h. Potency, µM (doses to about 46.1 µM), without a hit: at the highest dose activity, negative = less viability, actives largely listed as cytotoxic. 1.6% of 360,000 active. AID 686970, 2013;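 note: NT is the 2HG producing partner of a matched IDH1 knockdown line; potency is the fitted concentration of half-maximal effect; 0% = DMSO-treated cells and -100% = media-only wells without cells; nearly all actives have a fitted effect of over 55% in size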
#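 Read-out is CellTiter-Glo luminescence after 10 minutes at room temperature, following 48 hours' compound treatment of HT-1080-NT cells (750 cells/well, RPMI, 5% FBS, 37 degrees C).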
# TDP1 cell noCPT: qHTS for Inhibitors of human tyrosyl-DNA phosphodiesterase 1 (TDP1): qHTS in cells in absence of CPT; DT40 Tdp1-/- hTDP1 cells, no CPT, ATP luminescence, 48 h; Potency, µM (series often up to 46.2 µM), for inactives: top-dose activity change, negative = growth inhibition, hits mostly inhibitors; 15% of 420,000 active; AID 686978, 2013; note: potency is the fitted concentration of half-maximal effect; nearly all actives have a fitted effect of over 55% in size
#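 Growth of hTDP1-complemented DT40 Tdp1-knockout cells is measured by ATP luminescence after at least 48 hr compound exposure at 37 °C, with DMSO substituting for the 20 nM CPT used in the parallel screen.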
# IL-1B inflam inh: qHTS for Inhibitors of Inflammasome Signaling: IL-1-beta AlphaLISA Primary Screen; THP-1 LPS/ATP IL-1B secretion, AlphaLISA, 16 h; hits give low values; activity change, % at 57.5 µM; 4.7% of 360,000 active; in the data active = activity change below about -50%; inconclusive = mostly about -30% to -49%
#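 THP-1 cells pretreated 1 hr with compounds (up to 57.5 uM final), then stimulated with LPS (250 ng/mL final) plus ATP (1.25 mM final); secreted IL-1B measured by AlphaLISA after 16 hr, decreased signal indicating inhibition.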
# HT1080 IDH1KD tx: qHTS for induction of synthetic lethality in tumor cells producing 2HG: qHTS for the HT-1080-IDH1KD cell line; HT-1080 IDH1 knockdown viability, ATP luminescence, 48 h; AID 686971, 2013; Potency, µM (highest dose often 46.1 µM), for the others: top-dose activity, negative = toxicity, actives largely listed as cytotoxic; 2% of 360,000 active;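 note: potency is the fitted concentration of half-maximal effect; 0% = DMSO wells and -100% = cell-free medium wells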
#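 CellTiter-Glo luminescence after 48 h compound exposure at 37 degrees C of IDH1-knockdown HT-1080 cells in 5% FBS RPMI. %Activity scaled between DMSO wells and cell-free media wells, with curves fitted and assigned curve classes.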
# ELG1 DNA repair: qHTS screen for small molecules that inhibit ELG1-dependent DNA repair in human embryonic kidney (HEK293T) cells expressing luciferase-tagged ELG1; HEK293T ELG1-luciferase reporter, luminescence, 16 h; DNA damage induced by 5-fluorouridine; Potency, µM (highest dose often 46.1 µM), without a hit: at the top dose activity change, negative = inhibition, most hits filed as inhibitors; 2.3% of 330,000 active; AID 504467, 2011; note: potency is the fitted concentration of half-maximal effect; nearly all actives have a fitted effect of over 55% in size
#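 Reporter activity after DNA damage by 5-fluorouridine is monitored. Compound-treated cells incubate 16 hr at 37 °C, then ONE-Glo is added for 30 min before luminescence reading.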
# TDP1 cell CPT: qHTS for Inhibitors of human tyrosyl-DNA phosphodiesterase 1 (TDP1): qHTS in cells in presence of CPT; chicken DT40 Tdp1-/-;hTDP1 cells + 20 nM CPT, ATP luminescence, 48 h; Potency, µM (series often up to 46.2 µM), without a hit: top-dose activity change, negative = growth inhibition, usual class: inhibitors; 12% of 420,000 active; AID 686979, 2013; note: potency is the fitted concentration of half-maximal effect; nearly all actives have a fitted effect of over 55% in size
#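 Chicken DT40 Tdp1-/- cells complemented with human TDP1, 400 cells/well, exposed to compounds plus 20 nM camptothecin for at least 48 h at 37 C; viability read as ATP content by CellTiter-Glo luminescence.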
# * marks the source's active call; other numbers are inactive results; u = inconclusive; x = not tested or not shown; [ ] = remark or other dose. Compounds with a hit are over-represented: about 19% of the library has one in this group of screens. Unless noted, calls come from the whole dose curve; as a rule, active = well fitted curve in the direction sought with a large enough effect; inconclusive = small, poorly fitted or top-dose-only effect, or another doubt; inactive = no such curve, though single readings can be large; an effect the other way counts as inactive or inconclusive. Unless noted, % is set by controls: 0 for no effect and ±100 for the full control effect.
SMILES,HT1080NT lethal,TDP1 cell noCPT,IL-1B inflam inh,HT1080 IDH1KD tx,ELG1 DNA repair,TDP1 cell CPT
Cc1cccc(-c2noc(-c3ccc(N4CCOCC4)c([N+](=O)[O-])c3)n2)c1,x,18µM*,x,x,x,u
Cc1ccc(S(=O)(=O)N(CCc2ccccc2)CC(=O)Nc2ccc(Br)cc2)cc1,x,16µM*,x,x,x,u
O=C(Nc1ccc(S(=O)(=O)N2CCOCC2)cc1)c1ccc(Cl)c([N+](=O)[O-])c1,u,13µM*,-96*,-33%,x,13µM*
CCNc1nc(C#N)nc(N2CCOCC2)n1,x,13µM*,x,x,x,u
CCCCN(CC)CCCNC(=O)c1sc2nc(C)cc(C)c2c1-n1cccc1,x,18µM*,x,x,x,u
COc1ccccc1NC(=O)Cc1ccc(-c2ccccc2)cc1,u,u,-80*,u,-6%,u
CN1CCN(C(=O)C2CCCN(S(=O)(=O)c3ccc(Cl)cc3)C2)CC1 (stereo unspecified),-2%,-26%,-8,-6%,-3%,-8%
COc1ccc(C(=O)Nc2ccc(OCc3ccccc3)cc2)cc1[N+](=O)[O-],-20%,2%,0,-24%,8%,u
CCSc1ccc([C@@H]2[C@H]3C(=O)N(CC)C(=O)[C@H]3[C@]3(C(=O)OC)CCCCN23)cc1,0%,23µM*,8,5%,7%,u
CC[C@@]1(C(=O)OC)N[C@H](CN(C)C(=O)c2ccc(C)cc2)[C@@H]2C(=O)N(Cc3ccccc3)C(=O)[C@@H]21,0%,-18%,-8,6%,-6%,-26%
c1ccc(CN=C2NN=C(c3ccccc3)CS2)cc1,-11%,u,-67*,-9%,u,u
Cc1cc(/C=N/n2cnnc2)c(C)n1-c1ccc(OCc2ccccc2F)cc1,u,13µM*,-85*,u,-2%,21µM*
COc1ccc(/C=C2\N=C(C(C)(C)C)OC2=O)c(OC)c1,-1%,8.2µM*,31,0%,0%,7.3µM*
COc1ccc2nc(NS(=O)(=O)c3ccc(C)cc3)c(Nc3cc(Cl)ccc3OC)nc2c1,x,23µM*,x,x,x,u
CCN1CCN(C(=O)C2CCN(Cc3cc(Cl)ccc3O)CC2)CC1,u,-5%,-77*,11%,12%,-7%
COc1cccc(C#CC2=CC(=O)C[C@H](c3ccc(F)cc3)C2)c1,u,8.2µM*,-93*,u,x,13µM*
CCOC(=O)CNC(=O)c1cc2c(=O)n(CC)c3ccccc3c2s1,x,13%,x,x,x,27%
NC(=O)CSc1nccn1Cc1ccc(Cl)cc1,0%,-1%,13,12%,4%,1%
CN(CC(=O)NCc1ccc(F)cc1)Cc1ccc(Br)cc1,-4%,u,-72*,-4%,10%,-29%
O=C(Nc1cccc(S(=O)(=O)N2CCOCC2)c1)c1cccc(S(=O)(=O)N2CCCCC2)c1,1%,u,-1,-4%,-18%,u
Cc1ccc(Cl)cc1NC(=S)N(CCCN1CCOCC1)Cc1ccccn1,3%,-1%,-12,0%,4%,-1%
CCCN1C/C(=C/c2cccc([N+](=O)[O-])c2)C(=O)/C(=C/c2cccc([N+](=O)[O-])c2)C1,-5%,0.65µM*,-94*,23µM*,-24%,1µM*
CN=c1scc(C)n1/N=C/c1ccc(O)cc1O,-14%,u,-3,-20%,u,u
COc1ccc(Oc2nc3c(C)cccn3c(=O)c2/C=C(\C#N)C(N)=O)cc1,u,1.8µM*,23,u,-1%,u
Cc1n[nH]c2ccc([N+](=O)[O-])cc2c1=O,2%,-30%,-19,6%,x,-18%
SMILES,HT1080NT lethal,TDP1 cell noCPT,IL-1B inflam inh,HT1080 IDH1KD tx,ELG1 DNA repair,TDP1 cell CPT
O=C(NCc1cccs1)C1CCCN(S(=O)(=O)c2ccc(Br)s2)C1 (stereo unspecified),-4%,u,5,-1%[9.24 µM],x,-11%
FC(F)(F)c1cccc(Nc2nc3nonc3nc2Nc2ccc(Cl)cc2)c1,x,0.58µM*,x,x,x,0.23µM*
Cc1ccc([N+](=O)[O-])cc1-c1ccc(/C=N/NC(=O)c2cc3c(ccc4ccccc43)o2)o1,17%,8.2µM*,2,9%,-6%,u
CC(C)c1ccc(/C=C(/C#N)c2nnc(NC(=O)c3ccccc3)s2)cc1,6%,u,20,20%,21%,22%
CCN(CC)S(=O)(=O)c1ccc(C(=O)Nc2nc3c(Cl)cc(Cl)cc3s2)cc1,x,16µM*,x,x,x,u
Cc1cccc(-c2c3c(=O)n(C)c(=O)n(C)c3cn2-c2ccc(O)cc2)c1,-7%,u,7,-10%,x,u
O=C(CSc1nc2c([nH]c3ccccc32)c(=O)n1-c1ccc(Cl)cc1)N1CCCC1,x,-1%,x,x,x,-6%
Cc1cccc(-c2nc(CS(=O)CC(=O)N3CCN(C)CC3)c(C)o2)c1 (stereo unspecified),23%,-12%,-8,1%,13%,3%
Cc1cc(C)c(NC(=O)CSc2nnc(CNC(=O)c3ccco3)o2)c(C)c1,24%,15%,-8,9%,16%,-3%
CCOc1ccccc1NC(=O)CCCc1nc(-c2ccccc2Cl)no1,x,u,x,x,x,13µM*
CCOc1ccccc1NC(C)C(=O)NC(=O)NC1CCCCC1 (stereo unspecified),1%[9.24 µM],-28%,39,-3%,26%,18µM*
CCCCc1cc(=O)oc2c(C)c(OCC(=O)N3CCC(C(=O)O)(c4ccccc4)CC3)ccc12,-14%,-23%,4,-15%,2%,18%
CCc1nnc(NC(=O)CSc2nnc(-c3ccccc3O)n2-c2ccc(C)cc2C)s1,4.6µM*,23µM*,51,u,x,u
CCc1ccc(CNc2ccc(N3CCN(C(C)=O)CC3)cc2)cc1,-3%,18µM*,-4,u,u,-19%
